Active and inactive are the calls of the source. Unless noted, no rule for the calls is given here.

The nature of test [1]: HepG2 liver cancer cell viability effects, profiling panel, resazurin fluorescence, 24 h, PK04 Diversity Set (AID 1172). Also: test concentration not given here. The settings on record: higher = more signal. A general note: Resazurin is reduced to fluorescent resorufin, in cell work by metabolically active cells.
Test [2] is described as follows: basal S. cerevisiae growth modulation, no modifier, primary screen, OD600, strain BY4716, 24 h, basal condition (AID 1173). The settings on record: OD600, 24 h, higher = more signal, called active from +8 up or from −8 down.
Test [3] is described as follows: MM1S myeloma cell viability, profiling panel, resazurin fluorescence, basal, 24 h, PK04 Diversity Set (AID 1174).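 Also: MM1S multiple myeloma cell line; test concentration not given here.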 The conditions noted are these: higher = more signal, called active from +8 up or from −8 down.
Test [4] concerns the target Dihydroorotate dehydrogenase (quinone), mitochondrial (Plasmodium falciparum (isolate 3D7)) (UniProt Q08210). The test can be described thus: PfDHODH enzyme inhibitors, primary screen, biochemical, C-terminal His tag, absorbance 600 nm (AID 1175).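 Also: recombinant parasite enzyme with a five histidine tag at its C terminus; test concentration not given here.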 The conditions noted are these: DCIP absorbance 600 nm, higher = more signal, called active from +8 up or from −8 down.
Test [5] can be described thus: P. aeruginosa biofilm formation inhibitors, primary screen, strain PAO1, LB-PBS medium, absorbance 600 nm (AID 1176). Also: test concentration not given here. The settings on record: P. aeruginosa PAO1 growth/biofilm, A600, 12 h; higher = more signal.
A short description of test [6]: S. cerevisiae RM11-1a growth modifiers, primary screen, strain RM11-1a, OD600, basal, 24 h (AID 1177).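 Also: cultures grown under basal conditions with no added stressor; test concentration not given here.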 The settings on record: OD600, 24 h, higher = more signal, called active from +8 up or from −8 down.
The nature of test [7]: E. coli acrAB mutant growth effects, primary screen, E. coli filamentation inducers, strain DRC39, OD650, 24 h (AID 1178).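 Also: growth measured as culture turbidity by optical density at 650 nm; test concentration not given here.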 The settings on record: higher = more signal, called active from +8 up or from −8 down.
A short description of test [8]: E. coli acrAB mutant growth effects, primary screen, E. coli filamentation inducers, strain DRC39, OD650, 48 h (AID 1179).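 Also: screen aims at cell division blockers that make cells filament.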 The settings on record: E. coli DRC39 delta-acrAB growth, higher = more signal, called active from +8 up or from −8 down.
Test [9] in a line: RPMI8226 myeloma cell viability, profiling panel, resazurin fluorescence, basal, 24 h, PK04 Diversity Set (AID 1180).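 Also: RPMI8826 multiple myeloma cell line at 5000 cells per well; test concentration not given here.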 The settings on record: higher = more signal.
Test [10] deals with E3 ubiquitin-protein ligase XIAP (Homo sapiens) (UniProt P98170). The test can be described thus: XIAP binders, primary screen, biophysical, small-molecule microarray, fluorescence 635 nm (AID 1181).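 Also: score merges 667 nm emission and signal to noise over triplicate slides.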 The settings on record: small-molecule microarray binding, higher = more signal.
Chain of E3 ubiquitin-protein ligase XIAP (Homo sapiens) (P98170 whole entry, looked up): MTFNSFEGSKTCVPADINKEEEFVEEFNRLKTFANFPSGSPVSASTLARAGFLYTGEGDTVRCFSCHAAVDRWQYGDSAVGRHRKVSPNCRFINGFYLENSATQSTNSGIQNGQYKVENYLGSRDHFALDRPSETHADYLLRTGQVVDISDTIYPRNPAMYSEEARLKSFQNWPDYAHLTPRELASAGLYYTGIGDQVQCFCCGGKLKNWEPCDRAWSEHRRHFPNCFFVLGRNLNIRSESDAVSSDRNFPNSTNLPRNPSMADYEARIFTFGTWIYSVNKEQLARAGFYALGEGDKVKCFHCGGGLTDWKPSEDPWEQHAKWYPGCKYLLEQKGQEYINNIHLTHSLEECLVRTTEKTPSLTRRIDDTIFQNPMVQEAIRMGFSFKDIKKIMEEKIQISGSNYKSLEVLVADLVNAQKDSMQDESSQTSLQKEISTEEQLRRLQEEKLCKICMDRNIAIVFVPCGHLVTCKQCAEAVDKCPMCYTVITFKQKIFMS

Chain of Dihydroorotate dehydrogenase (quinone), mitochondrial (Plasmodium falciparum (isolate 3D7)) (Q08210 whole entry, looked up): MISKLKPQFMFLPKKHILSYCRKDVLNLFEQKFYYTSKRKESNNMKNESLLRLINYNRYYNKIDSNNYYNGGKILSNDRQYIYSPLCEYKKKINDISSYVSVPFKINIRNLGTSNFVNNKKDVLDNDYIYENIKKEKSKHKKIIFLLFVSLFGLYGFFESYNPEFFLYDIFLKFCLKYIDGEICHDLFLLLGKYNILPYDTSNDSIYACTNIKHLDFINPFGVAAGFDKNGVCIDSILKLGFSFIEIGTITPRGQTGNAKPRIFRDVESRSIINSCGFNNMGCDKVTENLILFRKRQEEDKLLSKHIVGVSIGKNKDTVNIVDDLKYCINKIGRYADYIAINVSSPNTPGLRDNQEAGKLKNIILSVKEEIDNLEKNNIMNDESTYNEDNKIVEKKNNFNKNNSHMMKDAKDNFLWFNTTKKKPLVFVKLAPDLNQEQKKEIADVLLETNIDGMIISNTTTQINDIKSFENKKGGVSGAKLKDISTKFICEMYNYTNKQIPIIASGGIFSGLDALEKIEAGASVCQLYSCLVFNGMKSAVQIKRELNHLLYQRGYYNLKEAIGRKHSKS

On to `O=C1O[C@@H](c2ccccc2)[C@@H](c2ccccc2)N2[C@@H](c3ccc(O)cc3)[C@]3(C(=O)Nc4ccc(C#CC5(O)CCCCCC5)cc43)[C@@H](C(=O)N3CCN(c4ncccn4)CC3)[C@H]12`, for which the z-score in test [1] was 1.63; in test [2], -0.271 (inactive); in test [3], 0.0176 (inactive); in test [5], -0.641 (inactive); in test [6] it was 0.642 (inactive); in test [7] it was 0.614 (inactive). For the same compound, the z-score in test [8] is 0.11 (inactive); in test [9], 1.1. Further, the figures for the composite z-score in test [4] and in [10] were -1.08 (inactive) and -0.127, respectively.
For `CCCCC(=C=CC[C@H](O)c1ccccc1OCCO)C[C@H](O)c1ccccn1`, the z-score in test [1] was 0.973; in test [2], -1.8 (inactive); in [3], 0.843 (inactive); in test [5], 0.0235 (inactive); in [6] it was 0.0401 (inactive); in [7], 0.917 (inactive). Also, the z-score was 0.726 (inactive) in [8] and 1.13 in test [9]. The composite z-score was -1.36 (inactive) in [4] and 0.104 in [10].
For the compound `O=C(NCc1ccccc1)[C@]1(Cc2ccccc2)N=C(c2ccc(OCCCO)cc2)O[C@@H]1c1ccccc1`, the z-score in test [1] is 0.455; in test [2], 1.41 (inactive); in test [3], -1.91 (inactive); in test [5] it was 1.19 (inactive); in [6], 3.75 (inactive); in test [7] it was 0.653 (inactive). Further, the z-score is -0.642 (inactive) in test [8] and -1.79 in test [9]. Further, the figures for the composite z-score in [4] and in test [10] were 1.8 (inactive) and 0.0871, respectively.
Turning to `NC(=O)NCC#Cc1ccc2c(c1)[C@]1(C(=O)N2)[C@H](c2ccc(O)cc2)N2[C@H](c3ccccc3)[C@H](c3ccccc3)OC(=O)[C@H]2[C@@H]1C(=O)NC[C@H](O)c1ccccc1`, the z-score was 0.22 in test [1]; -0.683 (inactive) in [2]; 0.953 (inactive) in [3]; -0.136 (inactive) in test [5]; -0.0444 (inactive) in test [6]; 0.203 (inactive) in test [7]. Moreover, the z-score in test [8] was 0.841 (inactive); in test [9], 0.82. In addition, the composite z-score in test [4] was -0.494 (inactive); in test [10] it was 0.045.
On to `Cc1ccc(-c2cccc(=O)o2)cc1`, for which the z-score in test [1] is -0.789; in [2], -2.2 (inactive); in test [3] it was 0.123 (inactive); in [5] it was -0.128 (inactive); in test [6], -0.333 (inactive); in [7], -0.418 (inactive). In addition, the figures for the z-score in [8] and in [9] were -0.292 (inactive) and -0.442, respectively. Also, the results for the composite z-score in [4] and in test [10] were -0.919 (inactive) and -0.0143, respectively.
As for `C=C(CCCC)/C(=C/C[C@@H](OC(=O)c1ccncc1)c1ccccc1OCCO)c1cc(C(=O)OC)ccc1OC`, the z-score in test [1] is -0.16; in [2], 0.0793 (inactive); in [3] it was -1.38 (inactive); in test [5], 0.506 (inactive); in test [6] it was 0.111 (inactive); in [7], 0.275 (inactive). Besides, the z-score was 0.223 (inactive) in test [8] and -0.94 in [9]. The composite z-score in test [4] was -0.455 (inactive); in test [10], 0.057.
For `[N-]=[N+]=NCc1ccccc1C[C@]1(C(=O)NCCN2CCOCC2)N=C(c2ccc(OCCCO)cc2)O[C@H]1c1ccccc1`, the z-score in test [1] was 0.383; in test [2], -2 (inactive); in test [3], -0.0784 (inactive); in test [5], 0.193 (inactive); in test [6] it was -0.65 (inactive); in test [7], 1.24 (inactive). The values for the z-score in test [8] and in test [9] were 0.535 (inactive) and 0.166, respectively. Besides, the composite z-score was -0.603 (inactive) in [4] and 0.131 in test [10].
For the compound `CCCC=C(CCC)[C@@H](NS(=O)(=O)CC)c1ccccc1`, the z-score in test [1] was 0.281; in test [2], 1.32 (inactive); in test [3], -0.364 (inactive); in [5], 0.302 (inactive); in test [6] it was 0.462 (inactive); in test [7] it was -1.1 (inactive). The z-score is -0.0887 (inactive) in test [8] and -0.745 in test [9]. Besides, the composite z-score is -0.317 (inactive) in test [4] and 0.23 in test [10].
`COC(=O)[C@@]1(Cc2ccccc2)[C@H]2c3cc(C(=O)N(C)C)n(Cc4ccccn4)c3C[C@H]2CN1C(=O)c1ccccc1`: the z-score in test [1] is -0.802; in [2] it was 1.6 (inactive); in test [3], -1.33 (inactive); in test [5], 0.964 (inactive); in test [6] it was 0.781 (inactive); in [7] it was -1.19 (inactive). The z-score in [8] is -0.507 (inactive); in test [9], -1.26. For the same compound, the composite z-score in test [4] was 0.611 (inactive); in test [10], 0.124.
As for `COCCOC(=O)N1C(=O)[C@@]2(c3cc(C#CC4(O)CCCCCC4)ccc31)[C@H](C(=O)NC[C@H](O)c1ccccc1)[C@H]1C(=O)O[C@H](c3ccccc3)[C@H](c3ccccc3)N1[C@@H]2c1ccc(OCCO)cc1`, the z-score in test [1] is 1.49; in test [2], 0.385 (inactive); in test [3], -0.909 (inactive); in test [5], 1.05 (inactive); in [6] it was 2.73 (inactive); in [7], 0.608 (inactive). The figures for the z-score in test [8] and in test [9] were 0.187 (inactive) and 0.0705, respectively. The composite z-score in test [4] was -1.38 (inactive); in [10], 0.643.
In the case of `COC(=O)c1ccc(OC)c(/C=C\CC(CCc2ccccc2)OC(=O)c2ccncc2)c1` (stereo not given), the z-score was 0.263 in test [1]; 0.0069 (inactive) in test [2]; 0.472 (inactive) in [3]; 0.0619 (inactive) in test [5]; -0.0204 (inactive) in test [6]; 0.0514 (inactive) in [7]. The z-score in [8] is -0.379 (inactive); in [9], 1.24. Further, the composite z-score in [4] is -3.1 (inactive); in [10], 2.62.

The values above are taken from PubChem BioAssay.
